Hit rate of the full screen: of about 5,500 compounds, about 2,000 (36%) were called active. Roughly 18% stayed inconclusive and do not appear here. Cut-off read from the data, not from the text of the source: active = normalized growth mostly below about 0.91 (no sharp cut-off); inconclusive = no clear call, values can overlap the other calls; inactive = mostly above about 0.92. This is one part of the list.
Assay: chemical genetic growth profiling, strain panel (AID 1159580);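 note: tested at 20 µM; growth read once vehicle control cultures reached saturation at 30 °C; 1 = growth at the plate median or of vehicle wells; lower values mean less growth of the strain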
Conditions: growth OD

Measured: normalized growth

O=C(O)c1cc2cc(Cl)ccc2[nH]1
inactive: S. cerevisiae deletion strains, locus YJR075W, strain HOC1, active compounds read low 1.05 | S. cerevisiae deletion strains, locus YKL009W, strain mrt4, active compounds read low 1.01 | S. cerevisiae deletion strains, locus YKL068W, active compounds read low 0.98 | S. cerevisiae deletion strains, locus YKL085W, strain MDH1 (second series), active compounds read low 1.02 | S. cerevisiae deletion strains, locus YKL085W, strain MDH1, active compounds read low 1.02 | S. cerevisiae deletion strains, locus YKL160W, strain elf1, active compounds read low 1 | S. cerevisiae deletion strains, locus YKL190W, strain CNB1, active compounds read low 1.01 | S. cerevisiae deletion strains, locus YKR001C, strain vps1, active compounds read low 0.984 | S. cerevisiae deletion strains, locus YKR026C, strain gcn3, active compounds read low 0.963 | S. cerevisiae deletion strains, locus YKR091W, strain srl3, active compounds read low 0.994 | S. cerevisiae deletion strains, locus YLL001W, strain dnm1, active compounds read low 0.966 | S. cerevisiae deletion strains, locus YLL026W, active compounds read low 0.98 | S. cerevisiae deletion strains, locus YLL041C, strain sdh2, active compounds read low 0.988 | S. cerevisiae deletion strains, locus YLR027C, strain aat2, active compounds read low 0.992 | S. cerevisiae deletion strains, locus YLR039C, strain RIC1, active compounds read low 1.04 | S. cerevisiae deletion strains, locus YLR058C, strain SHM2, active compounds read low 1.01 | S. cerevisiae deletion strains, locus YLR102C, strain apc9, active compounds read low 0.98 | S. cerevisiae deletion strains, locus YLR113W, strain HOG1, active compounds read low 0.944 | S. cerevisiae deletion strains, locus YLR221C, strain rsa3, active compounds read low 0.991 | S. cerevisiae deletion strains, locus YLR258W, strain gsy2, active compounds read low 0.989 | S. cerevisiae deletion strains, locus YLR262C, strain YPT6 (second series), active compounds read low 0.994 | S. cerevisiae deletion strains, locus YLR262C, strain YPT6, active compounds read low 1.06 | S. cerevisiae deletion strains, locus YLR268W, strain sec22, active compounds read low 1 | S. cerevisiae deletion strains, locus YLR320W, strain mms22, active compounds read low 0.987 | S. cerevisiae deletion strains, locus YLR330W, strain CHS5, active compounds read low 1 | S. cerevisiae deletion strains, locus YLR342W, strain FKS1 (second series), active compounds read low 1.01 | S. cerevisiae deletion strains, locus YLR342W, strain FKS1, active compounds read low 0.991 | S. cerevisiae deletion strains, locus YLR357W, strain rsc2, active compounds read low 0.953 | S. cerevisiae deletion strains, locus YLR370C, strain arc18, active compounds read low 0.981 | S. cerevisiae deletion strains, locus YLR371W, strain rom2, active compounds read low 0.98 | S. cerevisiae deletion strains, locus YLR384C, strain iki3, active compounds read low 0.986 | S. cerevisiae deletion strains, locus YLR418C, strain cdc73, active compounds read low 0.991 | S. cerevisiae deletion strains, locus YML016C, strain PPZ1, active compounds read low 1 | S. cerevisiae deletion strains, locus YML032C, strain rad52, active compounds read low 0.977 | S. cerevisiae deletion strains, locus YML120C, strain ndi1, active compounds read low 0.984 | S. cerevisiae deletion strains, locus YML124C, strain tub3, active compounds read low 0.987 | S. cerevisiae deletion strains, locus YMR058W, strain fet3, active compounds read low 0.985 | S. cerevisiae deletion strains, locus YMR078C, strain ctf18, active compounds read low 0.977 | S. cerevisiae deletion strains, locus YMR125W, strain sto1, active compounds read low 0.959 | S. cerevisiae deletion strains, locus YMR129W, active compounds read low 0.993 | S. cerevisiae deletion strains, locus YMR205C, strain PFK2, active compounds read low 0.956 | S. cerevisiae deletion strains, locus YMR223W, strain ubp8, active compounds read low 0.983 | S. cerevisiae deletion strains, locus YMR231W, strain pep5, active compounds read low 0.989 | S. cerevisiae deletion strains, locus YMR263W, strain SAP30, active compounds read low 1.02 | S. cerevisiae deletion strains, locus YMR307W, strain GAS1, active compounds read low 1.02 | S. cerevisiae deletion strains, locus YNL067W, strain RPL9B, active compounds read low 1.03 | S. cerevisiae deletion strains, locus YNL071W, strain lat1, active compounds read low 0.994 | S. cerevisiae deletion strains, locus YNL128W, strain TEP1, active compounds read low 1.03 | S. cerevisiae deletion strains, locus YNL153C, strain GIM3, active compounds read low 1.03 | S. cerevisiae deletion strains, locus YNL183C, strain NPR1, active compounds read low 0.866 | S. cerevisiae deletion strains, locus YNL209W, strain ssb2, active compounds read low 0.991 | S. cerevisiae deletion strains, locus YNL233W, strain BNI4, active compounds read low 1.01 | S. cerevisiae deletion strains, locus YNL248C, strain rpa49, active compounds read low 0.991 | S. cerevisiae deletion strains, locus YNL250W, strain rad50, active compounds read low 0.971 | S. cerevisiae deletion strains, locus YNL271C, strain bni1, active compounds read low 0.969 | S. cerevisiae deletion strains, locus YNL298W, strain CLA4, active compounds read low 0.978 | S. cerevisiae deletion strains, locus YNL307C, strain MCK1, active compounds read low 0.979 | S. cerevisiae deletion strains, locus YNL322C, strain KRE1 (second series), active compounds read low 0.984 | S. cerevisiae deletion strains, locus YNL322C, strain KRE1, active compounds read low 1.01 | S. cerevisiae deletion strains, locus YNR049C, strain mso1, active compounds read low 0.983 | S. cerevisiae deletion strains, locus YNR052C, strain pop2, active compounds read low 0.989 | S. cerevisiae deletion strains, locus YOL006C, strain TOP1, active compounds read low 1.05 | S. cerevisiae deletion strains, locus YOL012C, strain htz1 0.817 | S. cerevisiae deletion strains, locus YOL147C, strain pex11, active compounds read low 0.981 | S. cerevisiae deletion strains, locus YOR001W, strain rrp6, active compounds read low 1.01 | S. cerevisiae deletion strains, locus YOR061W, strain CKA2, active compounds read low 1.01 | S. cerevisiae deletion strains, locus YOR069W, strain VPS5, active compounds read low 0.996 | S. cerevisiae deletion strains, locus YOR070C, strain gyp1, active compounds read low 0.986 | S. cerevisiae deletion strains, locus YOR080W, strain dia2, active compounds read low 0.981 | S. cerevisiae deletion strains, locus YOR083W, strain WHI5, active compounds read low 1 | S. cerevisiae deletion strains, locus YOR106W, strain vam3, active compounds read low 0.999 | S. cerevisiae deletion strains, locus YOR136W, strain idh2, active compounds read low 0.992 | S. cerevisiae deletion strains, locus YOR144C, strain elg1, active compounds read low 0.989 | S. cerevisiae deletion strains, locus YOR184W, strain ser1, active compounds read low 0.967 | S. cerevisiae deletion strains, locus YOR231W, strain MKK1, active compounds read low 0.926 | S. cerevisiae deletion strains, locus YOR265W, strain rbl2, active compounds read low 0.99 | S. cerevisiae deletion strains, locus YOR270C, strain vph1, active compounds read low 0.984 | S. cerevisiae deletion strains, locus YOR290C, strain snf2, active compounds read low 0.992 | S. cerevisiae deletion strains, locus YOR316C, strain cot1, active compounds read low 0.983 | S. cerevisiae deletion strains, locus YPL051W, strain arl3, active compounds read low 0.991 | S. cerevisiae deletion strains, locus YPL055C, strain LGE1, active compounds read low 1.06 | S. cerevisiae deletion strains, locus YPL078C, strain atp4, active compounds read low 0.997 | S. cerevisiae deletion strains, locus YPL106C, strain sse1, active compounds read low 0.966 | S. cerevisiae deletion strains, locus YPL240C, strain hsp82, active compounds read low 0.998 | S. cerevisiae deletion strains, locus YPL241C, strain CIN2, active compounds read low 1.01 | S. cerevisiae deletion strains, locus YPL256C, strain CLN2, active compounds read low 0.935 | S. cerevisiae deletion strains, locus YPR119W, strain clb2, active compounds read low 0.983 | S. cerevisiae deletion strains, locus YPR141C, strain kar3, active compounds read low 0.976 | S. cerevisiae deletion strains, locus YPR163C, strain tif3, active compounds read low 0.991 | S. cerevisiae deletion strains, locus YPR167C, strain met16, active compounds read low 0.986 | S. cerevisiae deletion strains, strain wtn01, active compounds read low 0.992 | S. cerevisiae strains, strain wild type, active compounds read low 1.01

— PubChem BioAssay AID1159580 (chemical genetic matrix, 2015)
